Only some compounds are listed: those with a hit (about 1.9% of all), similar ones and a draw of the others.
GALR2 blocker: GALR2 (human) receptor antagonism; AID 828; GALR2-expressing cells, antagonist mode; 140,000 compounds, 0.39% hits; inhibition, % at 4 µM; in the data active means inhibition above about 27%;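 further: cells stimulated with galanin 1-16 at roughly its EC80; 0% = agonist challenge control and 100% = basal control without agonist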
S1P2 blocker: S1P2 (human) receptor antagonism. O95136. cell-based S1P2 antagonist assay, inhibition at 5 uM. inhibition, % at 5 µM. 97,000 compounds, 0.21% hits. AID 736; in the data active means inhibition above about 45%;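 further: CRE beta-lactamase reporter cells expressing human S1P2 stimulated with S1P; 0% = agonist at EC80 alone and 100% = agonist plus reference antagonist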
Target sequence (O95136 whole entry, looked up): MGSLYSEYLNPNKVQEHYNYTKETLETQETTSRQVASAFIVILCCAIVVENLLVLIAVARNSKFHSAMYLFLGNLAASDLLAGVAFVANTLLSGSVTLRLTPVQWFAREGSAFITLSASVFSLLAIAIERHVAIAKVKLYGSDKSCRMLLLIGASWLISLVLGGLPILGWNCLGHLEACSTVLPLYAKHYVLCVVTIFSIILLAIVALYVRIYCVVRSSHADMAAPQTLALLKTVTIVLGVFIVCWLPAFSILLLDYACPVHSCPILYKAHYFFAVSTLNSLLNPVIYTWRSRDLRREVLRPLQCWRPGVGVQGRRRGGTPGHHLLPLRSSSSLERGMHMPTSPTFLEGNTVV
S1P2 ag: agonists of human S1P2 receptor; O95136; S1P2-expressing cell line, agonist reporter read-out; activation, % at 4.5 µM; 97,000 compounds, 0.46% hits; in the data active means activation above about 16%;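 further: 0% = vehicle low control and 100% = maximal reference agonist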
GALR2 agonist: agonists of human galanin receptor 2 (GALR2). GALR2-expressing cells, agonist activation read-out. activation, % (test concentration not listed). O43603. 140,000 compounds, 0.48% hits; in the data active means activation above about 5%, passing the limit was not always enough;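 further: 0% = vehicle buffer wells and 100% = reference agonist at full effect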
SDO1 yeast rescue: sdo1-depleted yeast growth rescue; z-score at 10 µM; 140,000 compounds, 0.21% hits; S. cerevisiae sdo1-depleted JHY4D growth rescue, OD600 30 h; hits give high values; pdr5 snq2 efflux-pump mutant strain; AID 817;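 active means z-score above 3 at both the 24 hr and the 30 hr optical density reads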;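 further: z-score against mean and SD of all compound wells on the same plate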
FAK inh: FAK (human) kinase inhibition; Q05397; biochemical FAK kinase activity assay; inhibition, %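 (tested at 7 µM)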; 97,000 compounds, 0.84% hits; in the data active means inhibition above about 19%;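 further: 0% = DMSO and 100% = reference compound high control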
* marks the source's active call; other numbers are inactive results.

Screening COc1cc(/C=C/C(=O)NC(C)C)ccc1OCc1ccccc1 returned GALR2 blocker 3.5, GALR2 agonist 7.5* and SDO1 yeast rescue 0.38.
Screening O=S(=O)(C/C(=C/CO)S(=O)(=O)c1ccccc1)c1ccccc1 returned GALR2 blocker 82.1*, S1P2 blocker 79.9*, S1P2 ag -8.3, GALR2 agonist -0.4, SDO1 yeast rescue 1.03 and FAK inh 8.8.
`CCc1ccc(CCC(=O)Nc2sc3c(c2C#N)CCCC3)o1` gave GALR2 blocker -6.4, S1P2 blocker -7.0, S1P2 ag -4.8, GALR2 agonist 0.2, SDO1 yeast rescue -1.32 and FAK inh -0.3.
CC(=O)C1C(c2ccc(Br)cc2)C2C(C)=NN=C2CC1(C)O (stereo not given) was read as GALR2 blocker 15.2, GALR2 agonist -1.8 and SDO1 yeast rescue 2.08.
`COc1ccc(C2CC(C(F)(F)F)n3nc(C(N)=O)c(Cl)c3N2)cc1OC` (stereo not given) gave GALR2 blocker 8.0, S1P2 blocker 16.5, S1P2 ag 23.6*, GALR2 agonist 0.6, SDO1 yeast rescue -0.53 and FAK inh -4.5.
For CCOc1cc(C(=O)CSc2nnc(CNc3ccc(Cl)cc3)o2)ccc1NC(=O)CC the results were GALR2 blocker 26.9, S1P2 blocker 47.0*, S1P2 ag 10.1, GALR2 agonist 7.8*, SDO1 yeast rescue -0.65 and FAK inh 1.8.
Screening CCc1ccc(-c2nc(NC(=S)NC(=O)c3cccs3)sc2C)cc1 returned GALR2 blocker -4.0, S1P2 blocker -4.5, S1P2 ag 17.2*, GALR2 agonist -2.3, SDO1 yeast rescue -0.71 and FAK inh -1.8.
CCCOc1ccc(Cn2c(=O)oc3ccc(C)cc32)cc1OC was read as GALR2 blocker 4.2, S1P2 blocker 8.8, S1P2 ag 29.1*, GALR2 agonist -0.3, SDO1 yeast rescue -1.03 and FAK inh -3.4.
For CCOC(=O)/C=C/C(=O)OCC(=O)Nc1ccc(OC)c(Cl)c1 the results were GALR2 blocker 2.1, GALR2 agonist -0.9 and SDO1 yeast rescue -1.76.
Cc1ccc(C(=O)CSc2nc3cccnc3n2C)cc1 was read as GALR2 blocker -8.4, S1P2 blocker 8.0, S1P2 ag -3.0, GALR2 agonist -2.0, SDO1 yeast rescue 0.3 and FAK inh 2.4.
For c1ccc(-n2nnnc2-c2cnc(-c3ccncc3)nc2-c2cccs2)cc1 the results were GALR2 blocker 6.8, S1P2 blocker 1.1, S1P2 ag -4.6, GALR2 agonist -0.3, SDO1 yeast rescue -1.84 and FAK inh 30.0*.
Cc1ccc(C(=O)C(C)OC(=O)C2CC(=O)N(C3CCCCC3)C2)cc1 (stereo not given) was read as GALR2 blocker -8.1, S1P2 blocker 1.3, S1P2 ag -2.2, GALR2 agonist -2.9, SDO1 yeast rescue 0.09 and FAK inh -5.3.
COC(=O)C1=C(C)N(C)C(C)=C(C(=O)OC)C1c1ccsc1 was read as GALR2 blocker 0.2, S1P2 blocker 12.4, S1P2 ag -3.6, GALR2 agonist -0.8, SDO1 yeast rescue -0.39 and FAK inh -0.4.
`N#Cc1c(N)c(C#N)c(-c2ccc3c(c2)OCO3)c2c1CCCC2` gave SDO1 yeast rescue -0.44.
`O=C(C1=NN(c2ccccc2)C2C(=O)N(c3ccccc3)C(=O)C12)c1ccccc1` (stereo not given) gave GALR2 blocker 18.7, GALR2 agonist -1.8 and SDO1 yeast rescue -0.34.
`Cc1sc2ncnc(NCC(C)(C)N3CCOCC3)c2c1C` gave GALR2 blocker 25.7, S1P2 blocker 64.1*, S1P2 ag -6.4, GALR2 agonist -0.4, SDO1 yeast rescue 0.74 and FAK inh -2.2.
Fc1ccc(-n2nnnc2-c2cnc(-c3cccs3)nc2C(F)(F)F)cc1 was read as GALR2 blocker 10.5, S1P2 blocker 76.1*, S1P2 ag -10.9, GALR2 agonist -1.2, SDO1 yeast rescue -1.23 and FAK inh 6.7.
Screening CC(=O)Nc1ccc(-c2nnc(SCC(=O)c3ccc4c(c3)Cc3ccccc3-4)n2C)cc1 returned GALR2 blocker -31.2, S1P2 blocker -8.7, S1P2 ag -4.2, GALR2 agonist 4.9*, SDO1 yeast rescue -0.94 and FAK inh 7.5.
For Cc1ccc(S(=O)(=O)N(CCC(=O)O)Cc2ccc(Cl)cc2)cc1 the results were GALR2 blocker -2.9, S1P2 blocker 1.6, S1P2 ag -4.3, GALR2 agonist -0.3, SDO1 yeast rescue 0.64 and FAK inh -3.7.
O=C(CCn1c(=O)oc2ccccc21)Nc1ccccc1 was read as GALR2 blocker -13.8, S1P2 blocker 6.2, S1P2 ag 0.2, GALR2 agonist 7.9*, SDO1 yeast rescue 1.57 and FAK inh 3.2.
Screening COC(=O)/C(=C1/Oc2ccc(C)cc2S1)C(F)(F)F returned GALR2 blocker 0.7, GALR2 agonist -0.7 and SDO1 yeast rescue -0.57.
CC1Cc2ccccc2N1C(=O)Cn1cc([N+](=O)[O-])cn1 (stereo not given) was read as GALR2 blocker 16.3, S1P2 blocker 9.8, S1P2 ag -3.0, GALR2 agonist 0.4, SDO1 yeast rescue 0.74 and FAK inh 3.4.
COC(=O)c1ccccc1NC(=O)CNC(=O)c1ccco1 was read as GALR2 blocker -2.7, S1P2 blocker 10.1, S1P2 ag 1.1, GALR2 agonist 0.0, SDO1 yeast rescue 0.68 and FAK inh -4.3.
For Cc1cc(C)c(C)c(OCCCN(C)C)c1 the results were GALR2 blocker 5.4, GALR2 agonist -0.7 and SDO1 yeast rescue 0.15.
`CC(C(=O)NCC1CCCO1)n1cccc1C(=O)c1ccccc1` (stereo not given) gave GALR2 blocker -2.0, S1P2 blocker 5.7, S1P2 ag -5.9, GALR2 agonist -0.8, SDO1 yeast rescue 1.48 and FAK inh 0.2.
Nc1nc2nc(-c3ccc(OCc4ccccc4)cc3)cc(C(F)(F)F)n2n1 was read as GALR2 blocker 2.0, S1P2 blocker -69.5, S1P2 ag 33.1*, GALR2 agonist 5.0, SDO1 yeast rescue -0.46 and FAK inh -3.5.
c1ccc(-c2nc3ccccn3c2NCc2ccc3c(c2)OCO3)cc1 was read as GALR2 blocker 0.5, S1P2 blocker 6.1, S1P2 ag 174.3*, GALR2 agonist -2.0, SDO1 yeast rescue -0.45 and FAK inh -0.4.
Screening O=C(COC(=O)c1ccccc1C(=O)c1ccc(Cl)cc1)NCCc1ccccc1 returned GALR2 blocker 6.9, GALR2 agonist -0.5 and SDO1 yeast rescue -0.08.
`CCCC(=O)Nc1ccc(N2CCN(C(=O)c3ccccc3C)CC2)cc1` gave GALR2 blocker 32.9*, S1P2 blocker 5.6, S1P2 ag -6.1, GALR2 agonist -1.2, SDO1 yeast rescue 0.36 and FAK inh -1.5.
O=C(COC(=O)c1ccccc1C(=O)c1ccccc1)NCCc1ccccc1 was read as GALR2 blocker -1.5, GALR2 agonist 7.0* and SDO1 yeast rescue 0.38.
O=C(NCc1ccco1)c1ccc(COCC(F)(F)F)cc1 was read as GALR2 blocker 5.6, S1P2 blocker -10.0, S1P2 ag 0.4, GALR2 agonist -2.6, SDO1 yeast rescue 0.76 and FAK inh 1.2.
For Cc1sc2ncnc(NCC3(N4CCOCC4)CCCCC3)c2c1C the results were GALR2 blocker -6.0, S1P2 blocker -10.7, S1P2 ag -5.0, GALR2 agonist -2.8, SDO1 yeast rescue -1.69 and FAK inh 2.1.

Screening results deposited in PubChem by several laboratories.
